Source: PubChem BioAssay (Tox21)
Inconclusive results are not listed. Values without a mark were called inactive. The source made the active and inactive calls. Unless noted, the call rests on the fitted dose curve.

system: not listed separately; experiment: cAMP Responsive Elements (CRE) small molecule agonists, cell-based qHTS assay (AID 1963590); conditions: CRE-bla HEK293T, beta-lactamase FRET ratio, 3 h; series mostly up to 92.4 µM; activation: at the top concentration
How it was run: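 Quantitative HTS for CRE agonists: HEK 293T CRE-bla cells, overnight plating, 3 h compound incubation at 37 C/5% CO2, then 2 h room-temperature LiveBLAzer B/G FRET substrate loading.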
On the % scale 0 is the no-effect control and ±100 the full control effect.

| SMILES | activation | Potency |
| --- | --- | --- |
| COCCOCCOCCOCCOC | -0.417% |  |
| C=C(C)[C@H]1CC=C(C)CC1 | 0.313% |  |
| CC(C)C1CCC(O)CC1 (stereo not given) | -0.628% |  |
| C=CC(C)(CCC=C(C)C)OC(=O)CC (stereo not given) | -0.58% |  |
| [O-][n+]1ccc(Cl)cc1 | 1.2% |  |
| CC(C)CCO | -0.35% |  |
| O=C(O)CCS | 0.89% |  |
| Cc1cc(C)c(N=Nc2c(O)c(S(=O)(=O)O)cc3cc(S(=O)(=O)O)ccc23)cc1C | -0.168% [at 8.39 µM] |  |
| Cc1ccc(Nc2ccc(O)c3c2C(=O)c2ccccc2C3=O)cc1 | -0.0128% |  |
| C1=COCCC1 | 0.304% |  |
| NCCNCCN |  | inactive |
| CC(=O)N1C[C@H](O)C[C@H]1C(=O)O | -0.465% [at 42.5 µM] |  |

system: not listed separately; experiment: cAMP Responsive Elements (CRE) small molecule antagonists, cell-based qHTS assay (AID 1963591; active means well fitted inhibition curve with a large enough effect in the signal ratio in the repeat runs, not every such curve was filed as active; the % refers to the signal ratio); conditions: CRE-bla HEK293T, beta-lactamase FRET ratio; series mostly up to 92.4 µM; activity change, negative = inhibition: at the top concentration
How it was run: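 Fluorescence intensity from cleaved LiveBLAzer B/G substrate (2 h, room temperature) quantified CRE-bla activity in HEK 293T cells exposed 3 h to compound with 0.25 uM final NKH477.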

| SMILES | activity change, negative = inhibition | Potency |
| --- | --- | --- |
| Nc1nc(=O)n([C@@H]2O[C@H](CO)[C@@H](O)[C@@H]2F)cc1I | -5.66% [at 42.4 µM] |  |
| Cc1cc(C)cc(O)c1 |  | inactive |
| COc1cc(C(=O)N2CCOCC2)cc(OC)c1OC | -1.91% [at 42.4 µM] |  |
| CCCO | 0.9% |  |
| CC12CCC(C1)C(C)(C)C2O (stereo not given) | -6.18% |  |
| [O]=[Zr] | 5.7% |  |
| C1CCC(SSC2CCCCC2)CC1 | 0.275% |  |
| CCCC[C@H]1CN(CC2CCOCC2)C(=O)OC12CCN(C1(C)CCN(C(=O)c3c(C)ncnc3C)CC1)CC2 | 8.85% |  |
| Cc1ccccc1S(=O)(=O)O | -0.236% |  |
| NC(=O)c1ccc(N)cc1 | 2.63% |  |
| FC(F)(F)C(Cl)Br (stereo not given) |  | inactive |
| CCCCCCCCSCCO | -11.7% |  |
| Cc1ccccc1C(N)=O | 3.32% |  |
| CC12CC3CC(C)(C1)CC(N)(C3)C2 | -7.13% [at 42.4 µM] |  |
| O[C@@H]([C@H](O)[C@H](O)CBr)[C@H](O)CBr | 2.57% |  |
| CCOc1ccc(N)c([N+](=O)[O-])c1 | -3.19% |  |
| CC(=O)NCc1c(I)c(NC(C)=O)c(I)c(C(=O)O)c1I | 0.358% [at 42.4 µM] |  |
| Nc1cc([N+](=O)[O-])ccc1Cl | 6.79% |  |
| Cc1c(C(=O)c2c[nH]n(C)c2=O)ccc(S(C)(=O)=O)c1C1=NOCC1 | 2.03% [at 42.4 µM] |  |
| CC(C[N+](C)(C)C)OC(N)=O (stereo not given) | -7.15% [at 42.4 µM] |  |

| SMILES | activity change, negative = inhibition | Potency |
| --- | --- | --- |
| O=S(=O)(O)c1ccccc1O | -5.88% |  |
| Cc1cccc(N(C)C)c1 | 3.22% |  |
| OCC1CCC(CO)CC1 (stereo not given) | 4.96% |  |
| C=CCOC(=O)CCCCCC | -5.85% |  |
| CCN(CC)S(=O)(=O)c1ccc(C(=O)O)cc1 | -3% [at 42.4 µM] |  |
| NNS(=O)(=O)c1ccc(Oc2ccc(S(=O)(=O)NN)cc2)cc1 | 1.55% |  |
| O=Cc1ccc(C(=O)O)cc1 | -0.862% |  |
| COCCOCCOCCOCCOC | 11.8% |  |
| C=C(C)[C@H]1CC=C(C)CC1 | -9.43% |  |
| CC(C)C1CCC(O)CC1 (stereo not given) | -7.87% |  |
| C=CC(C)(CCC=C(C)C)OC(=O)CC (stereo not given) | 7.76% |  |
| [O-][n+]1ccc(Cl)cc1 | 1.57% |  |
| CC(C)CCO | -15.1% |  |
| O=C(O)CCS | 2.8% |  |
| Cc1cc(C)c(N=Nc2c(O)c(S(=O)(=O)O)cc3cc(S(=O)(=O)O)ccc23)cc1C | -0.183% [at 8.39 µM] |  |
| Cc1ccc(Nc2ccc(O)c3c2C(=O)c2ccccc2C3=O)cc1 | -8.1% |  |
| C1=COCCC1 | 17.5% |  |
| NCCNCCN |  | inactive |
| CC(=O)N1C[C@H](O)C[C@H]1C(=O)O | -2.12% [at 42.4 µM] |  |

target: Beta-2 adrenergic receptor (Homo sapiens) (UniProt P07550); experiment: Adrenergic beta2 receptor (ADRB2) small molecule antagonists, cell-based qHTS assay (AID 1963592); conditions: CHO-ADRB2 cells, isoproterenol-stimulated cAMP HTRF ratio, 0.5 h; series mostly up to 92.4 µM; activity change, negative = inhibition: at the top concentration; further: nearly all actives have a fitted effect of over 50% in size
Sequence (P07550 whole entry, looked up): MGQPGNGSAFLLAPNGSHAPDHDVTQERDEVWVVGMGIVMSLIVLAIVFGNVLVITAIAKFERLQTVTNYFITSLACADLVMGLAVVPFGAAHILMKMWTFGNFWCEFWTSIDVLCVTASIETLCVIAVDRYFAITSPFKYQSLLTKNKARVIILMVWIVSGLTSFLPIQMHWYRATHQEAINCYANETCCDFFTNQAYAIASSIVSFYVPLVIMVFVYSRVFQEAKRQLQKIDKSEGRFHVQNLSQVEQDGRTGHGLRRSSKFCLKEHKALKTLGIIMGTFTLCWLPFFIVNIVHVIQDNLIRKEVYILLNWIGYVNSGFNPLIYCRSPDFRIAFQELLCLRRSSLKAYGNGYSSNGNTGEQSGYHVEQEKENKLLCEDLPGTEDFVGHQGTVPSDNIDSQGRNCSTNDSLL
How it was run: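 Assay format: CHO-ADRB2 cells, 18-20hr seeding at 37C/5% CO2, then compound plus 1nM isoproterenol agonist mix for 0.5hr RT. Homogeneous time-resolved fluorescence cAMP detection after 1hr, expressed as 665/615 nm ratio.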

| SMILES | activity change, negative = inhibition | Potency |
| --- | --- | --- |
| Nc1nc(=O)n([C@@H]2O[C@H](CO)[C@@H](O)[C@@H]2F)cc1I | 0.513% [at 42.5 µM] |  |
| Cc1cc(C)cc(O)c1 |  | inactive |
| COc1cc(C(=O)N2CCOCC2)cc(OC)c1OC | 2.62% [at 42.5 µM] |  |
| CCCO | 0.131% |  |
| CC12CCC(C1)C(C)(C)C2O (stereo not given) | 8.76% |  |
| [O]=[Zr] | -3.55% |  |
| C1CCC(SSC2CCCCC2)CC1 | 0.682% |  |
| CCCC[C@H]1CN(CC2CCOCC2)C(=O)OC12CCN(C1(C)CCN(C(=O)c3c(C)ncnc3C)CC1)CC2 | -4.76% |  |
| Cc1ccccc1S(=O)(=O)O | 1.44% |  |
| NC(=O)c1ccc(N)cc1 | 0.224% |  |
| FC(F)(F)C(Cl)Br (stereo not given) |  | inactive |
| CCCCCCCCSCCO | 1.14% |  |
| Cc1ccccc1C(N)=O | -4.67% |  |
| CC12CC3CC(C)(C1)CC(N)(C3)C2 | 0.61% [at 42.5 µM] |  |
| O[C@@H]([C@H](O)[C@H](O)CBr)[C@H](O)CBr | -0.974% |  |
| CCOc1ccc(N)c([N+](=O)[O-])c1 | -5.18% |  |
| CC(=O)NCc1c(I)c(NC(C)=O)c(I)c(C(=O)O)c1I | 4.82% [at 42.5 µM] |  |
| Nc1cc([N+](=O)[O-])ccc1Cl | 0.0651% |  |
| Cc1c(C(=O)c2c[nH]n(C)c2=O)ccc(S(C)(=O)=O)c1C1=NOCC1 | -2.79% [at 42.5 µM] |  |
| CC(C[N+](C)(C)C)OC(N)=O (stereo not given) | 1.94% [at 42.5 µM] |  |

| SMILES | activity change, negative = inhibition | Potency |
| --- | --- | --- |
| O=S(=O)(O)c1ccccc1O | -7.91% |  |
| Cc1cccc(N(C)C)c1 | -0.662% |  |
| OCC1CCC(CO)CC1 (stereo not given) | 7.83% |  |
| C=CCOC(=O)CCCCCC | -1.91% |  |
| CCN(CC)S(=O)(=O)c1ccc(C(=O)O)cc1 | 8.16% [at 42.5 µM] |  |
| NNS(=O)(=O)c1ccc(Oc2ccc(S(=O)(=O)NN)cc2)cc1 | 3.05% |  |
| O=Cc1ccc(C(=O)O)cc1 | 4.08% |  |
| COCCOCCOCCOCCOC | 1.05% |  |
| C=C(C)[C@H]1CC=C(C)CC1 | 0.549% |  |
| CC(C)C1CCC(O)CC1 (stereo not given) | 0.095% |  |
| C=CC(C)(CCC=C(C)C)OC(=O)CC (stereo not given) | 1.25% |  |
| [O-][n+]1ccc(Cl)cc1 | 15.4% |  |
| CC(C)CCO | 6.25% |  |
| O=C(O)CCS | 0.407% |  |
| Cc1cc(C)c(N=Nc2c(O)c(S(=O)(=O)O)cc3cc(S(=O)(=O)O)ccc23)cc1C | -5.6% [at 8.39 µM] |  |
| Cc1ccc(Nc2ccc(O)c3c2C(=O)c2ccccc2C3=O)cc1 | 2.82% |  |
| C1=COCCC1 | 5.93% |  |
| NCCNCCN |  | inactive |
| CC(=O)N1C[C@H](O)C[C@H]1C(=O)O | 1.93% [at 42.5 µM] |  |
